About 83,000 compounds went through this panel and 20% of them were active in at least one assay; those are over-represented in the sample as a whole.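 Single-dose data. Exposure time 48 hours. Values below 10 considered active.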 Values without a mark were called inactive. Calls of active or inactive are those of the source.

Common to all, as to test: NCI-60 one-dose screen, 48 h (100 = growth as untreated, 0 = no growth, -100 = all killed)
Settings in all cases: 10 µM unless noted

Experiment [1] deals with SK-MEL-2 melanoma.
Experiment [2] has as its system EKVX NSCLC.
The test system of experiment [3] is SN12C renal.
Experiment [4] deals with UO-31 renal.
Experiment [5] concerns TK-10 renal.
The subject of experiment [6] is ACHN renal.
Experiment [7] has as its system CAKI-1 renal.
Experiment [8] deals with A498 renal.
The test system of experiment [9] is CCRF-CEM leukemia.
Experiment [10] has as its system MOLT-4 leukemia.
Experiment [11] has as its system SR leukemia.
Experiment [12] concerns RPMI-8226 leukemia.
In experiment [13] the test system is OVCAR-8 ovarian.
Experiment [14] relates to OVCAR-5 ovarian.
Experiment [15] deals with OVCAR-4 ovarian.
The subject of experiment [16] is SK-OV-3 ovarian.
Experiment [17] deals with IGROV1 ovarian.
Experiment [18] has as its system OVCAR-3 ovarian.
For experiment [19], the system named is HS 578T breast.
For experiment [20], the system named is NCI/ADR-RES ovarian.

Regarding `COc1ccc(-c2ccc(-c3ccc(C(=N)N)nc3)s2)cc1Cl`, the growth in [1] was 102%; in experiment [2], 56.4%; in experiment [3], -81.7% (active); in experiment [4] it was -94.8% (active); in experiment [5], 94.5%; in experiment [6], -96.2% (active). Further, the growth in experiment [7] is -90.2% (active); in [8], 88.2%; in experiment [9], -49% (active); in [10], -49.3% (active); in [11] it was -7.17% (active); in [12] it was -45.4% (active). Besides, the growth is -28.5% (active) in [13]; -37.6% (active) in experiment [14]; -79.5% (active) in experiment [15]; 97.1% in experiment [16]; -87.8% (active) in [17]; -90.6% (active) in [18]. Also, the growth in experiment [19] is -48.3% (active); in experiment [20], 37.7%.
As to `CC1(C)CC2=C3C=C[C@@H]4[C@@]5(C)CCC(=O)C(C)(C)[C@@H]5CC[C@@]4(C)[C@]3(C)CC[C@@]2(C(=O)O)C[C@H]1O`, the growth is 9.89% (active) in [1]; 34.9% in experiment [2]; 21.8% in [3]; 17.1% in experiment [4]; 16.9% in experiment [5]; 8.49% (active) in experiment [6]. Further, the growth was 22.9% in experiment [7]; 34.9% in experiment [8]; 13.3% in experiment [9]; 19.5% in [10]; 24.4% in [11]; -7.05% (active) in experiment [12]. Moreover, the growth in experiment [13] was 32.6%; in experiment [14], 74.4%; in experiment [15], 24.4%; in experiment [16], 1% (active); in [17] it was 16.5%; in experiment [18], 11.6%. Further, the figures for the growth in experiment [19] and in [20] were 58.1% and 33.3%, respectively.
With `COc1ccc(-c2nc3c(N)c(CO)cnc3s2)cc1`, the growth in experiment [1] is 105%; in experiment [2], 48.4%; in [3], 108%; in experiment [4], 84.6%; in experiment [5], 91.9%; in experiment [6], 93.4%. In addition, the growth in [7] was 88.7%; in experiment [8], -19.1% (active); in experiment [9], 103%; in [10] it was 91.1%; in [11], 93.5%; in experiment [12], 92.9%. Further, the growth in [13] is 103%; in experiment [14], 80.4%; in experiment [16] it was 99.9%; in experiment [17], 84.7%; in experiment [18] it was 89.4%; in experiment [19], 92.8%. In addition, the growth in experiment [20] was 86.7%.
Turning to `CCn1c(-c2cc3c([nH]c4ccccc43)c(-c3cccc(O)c3)n2)n[nH]c1=S`, the growth in experiment [1] was -22.2% (active); in experiment [2], 56.9%; in experiment [3], 63.6%; in [4] it was 47.3%; in experiment [5], 9.38% (active); in experiment [6], 61.1%. In addition, the growth in experiment [7] is 47.9%; in experiment [8], 35%; in [9], 28%; in experiment [10], 25.6%; in experiment [11], -3.76% (active); in [12] it was 19.3%. The growth is 40.8% in [13]; 98.1% in experiment [14]; 54.8% in [15]; 55.8% in experiment [16]; 53.7% in [17]; 28.9% in experiment [18]. Besides, the growth is 28.1% in experiment [19] and 64.8% in experiment [20].
Take `CN1CCN(Cc2ccc(NC(=O)c3cncc(C#Cc4cnc5ccc(Cl)nn45)c3)cc2C(F)(F)F)CC1`: the growth in experiment [1] is -46.1% (active); in [2], -22% (active); in experiment [3], 0.38% (active); in [4] it was -11.5% (active); in experiment [5], 5.85% (active); in experiment [6], 1.09% (active). The growth in experiment [7] is -13.6% (active); in [8], -8.2% (active); in experiment [9] it was 2.17% (active); in [10] it was 3.14% (active); in experiment [11], -2.72% (active); in experiment [12] it was -25.6% (active). In addition, the growth is 8.97% (active) in experiment [13]; -4.08% (active) in experiment [14]; -4.08% (active) in experiment [15]; 12.3% in experiment [16]; 1.12% (active) in experiment [17]; -5.42% (active) in [18]. Further, the figures for the growth in experiment [19] and in experiment [20] were -14.6% (active) and 2.61% (active), respectively.
As for `COC(=O)c1nc(-c2ccccc2)oc1S(=O)(=O)NCC(c1ccc(Cl)cc1)N1CCOCC1` (centres undefined), the growth was 80.9% in [1]; 96.7% in [2]; 81.2% in [3]; 60% in experiment [4]; 62.3% in experiment [5]; 64.7% in experiment [6]. Also, the growth was 71.2% in experiment [7]; 90.4% in experiment [8]; -21% (active) in [9]; 7.96% (active) in [10]; 1.88% (active) in [11]; 7.86% (active) in [12]. Besides, the growth was 65% in experiment [13]; 77.7% in experiment [14]; 86.2% in experiment [15]; 97% in experiment [16]; 61.1% in experiment [17]; 35.1% in experiment [18]. Further, the growth was 85.8% in experiment [19] and 97.9% in experiment [20].
For `COC(=O)c1c2c(c(C)[n+]([O-])c1C)C(=O)C(NCc1cccc(Cl)c1)=CC2=O`, the growth was 33.7% in experiment [1]; 46.2% in experiment [2]; 0.796% (active) in experiment [3]; 50.6% in [4]; 73.5% in experiment [5]; 26.6% in experiment [6]. The growth is 42.2% in [7]; 106% in experiment [8]; 17.5% in experiment [9]; -12.6% (active) in experiment [10]; 9.98% (active) in experiment [11]; 26.9% in experiment [12]. In addition, the growth is -5.76% (active) in [13]; 40.6% in [14]; -76% (active) in [15]; 81.3% in experiment [16]; 2.76% (active) in [17]; -23.9% (active) in experiment [18]. Moreover, the figures for the growth in experiment [19] and in [20] were 79.1% and 0.849% (active), respectively.
For `O=c1cc(-c2ccccc2)[nH]c2ncc(-c3ccc(F)cc3)n12`, the growth was 74.2% in experiment [1]; 87.8% in experiment [2]; 88.5% in experiment [3]; 69.2% in [4]; 105% in [5]; 88.3% in [6]. In addition, the growth was 48.1% in [7]; 59% in experiment [8]; 56.3% in experiment [9]; 39.9% in experiment [10]; 16.1% in [11]; 74.5% in experiment [12]. In addition, the growth in experiment [13] was 89.4%; in experiment [14], 94.5%; in [15], 93.9%; in [16], 82.1%; in experiment [17], 67%; in [18] it was 54%. Further, the figures for the growth in experiment [19] and in [20] were 68% and 45.3%, respectively.

The values above are taken from PubChem BioAssay (NCI).
